# SW480 rerep: A quantitative high throughput screen for small molecules that induce DNA re-replication in SW480 colon adenocarcinoma cells; AID 624297, 2012; Potency, µM (top dose mostly 46.1 µM), for inactives: at the highest dose re-replication activation, most hits filed as activators; SW480 DNA re-replication, Hoechst DNA content imaging, 48 h; 340,000 compounds, 1.8% hits; also: % of control where 0% means no effect; nearly all actives have a fitted effect of over 55% in size
#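 Per well, 250 cells were exposed to pinned compound for 48 hr. Nuclear DNA was visualised with Hoechst (40 min, 37 C) and total object intensity recorded by fluorescence scanning.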
# ALOX12 inh: Primary qHTS assay for inhibitors of human arachidonate 12S-lipoxygenase (ALOX12): Round 2. Polyunsaturated fatty acid lipoxygenase ALOX12 (Homo sapiens), P18054. purified 12hLO, xylenol orange hydroperoxide absorbance. Potency, µM (series often up to 108 µM), inactives show top-dose activity change, negative = inhibition, usual class: inhibitors. 580,000 compounds, 1.1% hits. AID 1671190, 2021; also: % is scaled to controls: 0 for no effect and ±100 for the full control effect
# Target sequence (P18054 whole entry, looked up): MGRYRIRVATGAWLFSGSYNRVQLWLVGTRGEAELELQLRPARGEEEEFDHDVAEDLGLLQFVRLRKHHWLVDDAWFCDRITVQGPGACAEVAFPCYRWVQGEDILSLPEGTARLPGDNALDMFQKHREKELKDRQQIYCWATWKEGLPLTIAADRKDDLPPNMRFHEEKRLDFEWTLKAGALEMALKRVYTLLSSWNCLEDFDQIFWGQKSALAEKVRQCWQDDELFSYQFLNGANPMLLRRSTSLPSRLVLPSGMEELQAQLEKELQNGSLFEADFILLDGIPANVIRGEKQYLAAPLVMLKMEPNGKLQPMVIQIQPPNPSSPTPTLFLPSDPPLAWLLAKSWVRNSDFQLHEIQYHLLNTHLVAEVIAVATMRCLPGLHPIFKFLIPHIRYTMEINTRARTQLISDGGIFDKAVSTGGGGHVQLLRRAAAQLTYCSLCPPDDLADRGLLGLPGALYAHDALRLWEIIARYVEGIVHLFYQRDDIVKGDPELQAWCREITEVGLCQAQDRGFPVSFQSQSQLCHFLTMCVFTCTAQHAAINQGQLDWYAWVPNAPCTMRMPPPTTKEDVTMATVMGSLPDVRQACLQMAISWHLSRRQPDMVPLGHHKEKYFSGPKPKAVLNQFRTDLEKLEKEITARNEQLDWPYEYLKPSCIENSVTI
#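 Hydroperoxide product was detected by ferrous iron/xylenol orange as the 573 to 405 nm absorbance ratio. Arachidonic acid at 40 uM (final) was turned over for 30 min at room temperature by 150 nM human 12hLO, pH 7.0 Hepes buffer, after 15 min compound preincubation.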
# KB-V1 MDR tox: qHTS assay for MDR1-selective chemotherapeutics: Primary screen using the drug-selected MDR subline cells KB-V1 | KB-V1 MDR cells viability, CellTiter-Glo, 72 h | Potency, µM (doses to about 46.1 µM), usual class: cytotoxic | 400,000 compounds, 3.4% hits | AID 1347076, 2019; also: % is scaled to controls: 0 for no effect and ±100 for the full control effect; nearly all actives have a fitted effect of over 60% in size
#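 Compound-treated KB-V1 multidrug-resistant cells, 72 h, 37 degrees C; viability by CellTiter-Glo. Fitted qHTS curves give the values.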
# KB-3-1 cytotox: qHTS assay for MDR1-selective chemotherapeutics: Primary screen using the parental adenocarcinoma cell KB-3-1; KB-3-1 viability, CellTiter-Glo ATP luminescence, 72 h; Potency, µM (series often up to 46.1 µM), hits mostly cytotoxic; 400,000 compounds, 1.4% hits; AID 1347075, 2019; also: % is scaled to controls: 0 for no effect and ±100 for the full control effect; nearly all actives have a fitted effect of over 60% in size
#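 KB-3-1 parental drug-naive adenocarcinoma cells in DMEM/10% FBS, incubated 72 h at 37 C with pin-transferred compounds across a concentration series. Viability by CellTiter-Glo luminescence; concentration-response curves fitted after normalization.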
# MCF10A rerep: A quantitative high throughput screen for small molecules that induce DNA re-replication in MCF 10a normal breast cells. MCF 10A DNA re-replication, Hoechst nuclear intensity, 48 h. Potency, µM (titrated, usually from 46.1 µM), for inactives: top-dose activity, positive = re-replication, actives largely listed as activators. 350,000 compounds, 2.9% hits; also: % of control where 0% means no effect; nearly all actives have a fitted effect of over 50% in size
# PINK1 expr mod: A Quantitative High throughput Screen to Identify Chemical Modulators of PINK1 Expression | PINK1 immunofluorescence, high-content cytometry, 24 h | Potency, µM (doses to about 76.6 µM), without a hit: at the top dose activation (PINK1 increase), most hits filed as activators | 410,000 compounds, 0.2% hits; active = well fitted activation curve with a large enough effect; inconclusive = small, poorly fitted or top-dose-only effect; cell line not stated here; also: % of control where 0% means no effect; nearly all actives have a fitted effect of over 65% in size
#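 Compound titrations (5 concentrations, 24 h) on a stable cell line; DMSO and CCCP controls. Endpoint: fixed-cell PINK1 immunofluorescence with mitochondrial, cell and nuclear markers, scanned by microplate cytometer.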
# Starred values were filed as active, the others as inactive; i = inactive; ? = inconclusive; / = not tested or not shown; ! = repeats disagree; [ ] = another dose, or the depositor's remark. Rows were chosen to be rich in hits. Some 5.8% of all compounds tested hit in one or more screens of this group. Unless noted, calls follow the shape of the dose curve; as a rule, active = well fitted curve in the direction sought with a large enough effect; inconclusive = small, poorly fitted or top-dose-only effect, or another doubt; inactive = no such curve, though single readings can be large; an effect the other way counts as inactive or inconclusive. Potency is read from the fitted curve at half-maximal effect.
SMILES,SW480 rerep,ALOX12 inh,KB-V1 MDR tox,KB-3-1 cytotox,MCF10A rerep,PINK1 expr mod
O=C1NCC(=O)N2C(c3ccccc3)c3[nH]c4ccccc4c3C[C@@H]12 (some centres undefined),-32%,90%,i,i,1%,-1%
CCCCn1c(=S)[nH]c2cc(S(=O)(=O)N3CCOCC3)ccc21,-7%,?,i,i,-3%,1%
O=C(Nc1ccccc1O)c1cc(-c2ccccc2)nc2ccccc12,/,-1%,/,/,/,/
CCOC(=O)c1c(C)oc2c1c(C(c1ccccc1)N1CCOCC1)c(O)c1ccccc12 (centres undefined),?,-10%,18µM*,i,4.1µM*,?
Cc1ccc(S(=O)(=O)N2CCC(C(=O)Nc3ccccc3N3CCCC3)CC2)cc1,7%,?,5.8µM*,i,-2%,-2%
O=C(O)c1ccc(N/N=C/c2ccc(-c3ccc(Cl)cc3Cl)o2)cc1,23µM*,?,i,23µM*,?,?
FC(F)Oc1ccc(CNC23CC4CC(CC(C4)C2)C3)cc1,/,11%,/,/,/,/
Cc1cc2c([nH]c3ccccc32)c(C)n1,6%,?,i,i,?,1%
Cc1cc(C(=O)COC(=O)c2cnccn2)c(C)n1-c1ccc(Br)cc1,-5%,?,15µM*,?,12%,-1%
CCCCn1c(N)c(C(=S)NC(=O)CC(C)(C)C)c(=O)n(C)c1=O,7%,?,?,?,21µM*,16%
Cc1cc(C(=O)N2CCN(c3ccccc3O)CC2)c(C)o1,-3%,3%,i,i,10%,4%
CCCN(CC(=O)NC(=O)Nc1ccc(C)c(C)c1)Cc1nnc(-c2cccs2)o1,/,2%,/,/,/,/
CN1/C(=C\C=C2/C(=O)Oc3ccccc3C2=O)C(C)(C)c2ccccc21,7%,12%,i,i,?,13µM*
O=C(Nc1ccc(F)c(S(=O)(=O)N2CCOCC2)c1)C1CCCCC1,-1%,28%,18µM*,i,11%,0%
CCN(CC)CCCn1c(-c2ccc(COc3cc(C)ccc3Cl)cc2)n[nH]c1=S,/,35µM*,/,/,/,/
CCc1nc(NCCC(C)C)c(C#N)c2c1CCCC2,-2%,11%,i,i,7%,4%
COc1ccc(-c2nc(CC3CCN(C(=O)c4n[nH]c(=O)c5ccccc45)C3)no2)cc1 (centres undefined),/,53%,/,/,/,/
O=C(COc1ccc([N+](=O)[O-])cc1Cl)NCCc1ccccc1,18%,-14%,21µM*,i,-4%,4%
N#CC(C(=O)NCCc1ccccc1)c1nc2ccccc2nc1N1CCOCC1 (centres undefined),-4%,449%,?,i,0%,7%
N#CC1=C(N)OC2=C(C(=O)CC(c3ccccc3)C2)C1c1cccc(F)c1 (centres undefined),/,35µM*,/,/,/,/
O=c1ccn([C@@H]2O[C@H](COP(=O)(O)O)[C@@H](O)[C@H]2O)c(=O)[nH]1,/,-1%,/,/,/,/
O=C(COC(=O)c1cnccn1)c1ccc(Br)cc1,-1%,-21%,?,i,1%,0%
CCCOc1ccc(C2C(C(=O)c3cc4ccccc4o3)=C(O)C(=O)N2c2cc(C)on2)cc1OC (centres undefined),8%,?,i,i,8%,0%
c1ccc(-c2csc(NC3CCCCC3)n2)cc1,11%,?,i,i,13%,7%
CC1CC(C)(C)N(C(=O)CSc2ccc(-c3ccc(F)cc3)nn2)c2ccccc21 (centres undefined),?,-2%,21µM*,i,25%,/
SMILES,SW480 rerep,ALOX12 inh,KB-V1 MDR tox,KB-3-1 cytotox,MCF10A rerep,PINK1 expr mod
CSc1ccccc1NC(=O)c1cc(F)cc(F)c1,/,-1%,/,/,/,/
COc1ccc(S(=O)(=O)c2c(C)c(C)n(C(C)C)c2NC(=O)C2CCCO2)cc1 (centres undefined),/,16%,/,/,/,/
CCn1cc(C(=O)OCC(=O)c2cc(C)n(-c3ccc(OC(F)F)cc3)c2C)c(=O)c2ccc(C)nc21,?,-24%,23µM*,i,13µM*,25%
COc1ccc(C2=C(C)C(=O)N(Cc3ccc(C(=O)Nc4cccc(F)c4)cc3)S2(=O)=O)cc1,/,-2%,i,i,/,1%
Nc1ccccc1C(=O)NC(=O)Nc1ccc(Oc2ncc(Br)cn2)c(Cl)c1,0.52µM*,-25%,0.13µM*,0.21µM*,?,3%
O=C(NCC1CC1)c1cc(C2CC2)nc2onc(C3CCCNC3)c12 (centres undefined),/,15%,/,/,/,/
O=C(c1cc2ccccc2oc1=O)N(Cc1ccccc1)CC1CCCO1 (centres undefined),-19%,-2%,i,i,11%,0%
CCc1ccc(-c2nc3c(=O)n(C)c(=O)nc-3n(CC)n2)cc1,/,/,?,?,/,0%
CC1(C)CCC[C@]2(C)[C@H]3Cc4cc(O)ccc4O[C@]3(C)CC[C@@H]12,10%,?,i,i,12µM*,-1%
O=C(NCc1ccccc1)NCC12CC3CC(CC(C3)C1)C2,-15%,0%,i,i,9%,0%
COc1cc(CN2CCN(C(c3ccccc3)c3ccccc3)CC2)cc(OC)c1OC,22%,?,i,i,0%,17%
CCOC(=O)c1cc(-c2ccco2)nc2c1c(C)nn2-c1cccc(Cl)c1,5%,14µM*!,i,i,-178%[0.0737 µM],0%
CCOc1ccc2cc(C#N)c(SCC(=O)N3CCC(C)CC3)nc2c1,0%,-9%,2.6µM*,i,?,?
C/C(=N\NC(=O)C1(C)CC1(Br)Br)c1ccc(NC(=O)c2ccc(C)o2)cc1 (centres undefined),2%,22%,21µM*,?,?,-4%
Nc1ccc(CSc2ccc(Cl)cc2)c(Cl)c1,?,0%,i,i,21µM*,14%
NC(=O)c1ccc(Cn2c(C(=O)c3cc(Cl)c(N)c(Cl)c3)c3ccccc3[n+]2[O-])cc1,?,18µM*,i,?,12µM*,7%
O=C(COc1ccc(Cl)cc1Br)NCC(c1ccco1)N1CCCC1 (centres undefined),-4%,328%,5.8µM*,i,11%,1%
Cc1ccc2cccc(N=Cc3c(C)[nH]n(-c4ccccc4)c3=O)c2n1,7.3µM*,17%,13µM*,i,2%,2%
O=C(NNc1nc(=O)c2cccnc2s1)c1ccccc1O,0.92µM*,6%,i,?,-8%,1%
CC(C)C(C)(C#N)NC(=O)CSc1n[nH]c(-c2ccc(Br)cc2)n1 (centres undefined),/,-26%,/,/,/,/

# Source: PubChem BioAssay
